# Results published in article PMC7862700, “An all-to-all approach to the identification of sequence-specific readers for epigenetic DNA modifications on cytosine”.
# Experiments:
# Experiment in all cases: DAPPL (digital affinity profiling via proximity ligation, sequencing); 10 mM Tris-HCl pH 7.5, 50 mM NaCl, 1 mM DTT, 4% glycerol, room temperature, 30 min; GST-TFs on glutathione beads, 16-mer random dsDNA library, 0.1% formaldehyde crosslink after washing; high values mean tight binding
# [1] = target: T1, FLI1 (Homo sapiens, UniProt Q01543 1-452); settings: protein: recombinant; tags: N-terminal GST; dsDNA, one strand shown
# T1 sequence: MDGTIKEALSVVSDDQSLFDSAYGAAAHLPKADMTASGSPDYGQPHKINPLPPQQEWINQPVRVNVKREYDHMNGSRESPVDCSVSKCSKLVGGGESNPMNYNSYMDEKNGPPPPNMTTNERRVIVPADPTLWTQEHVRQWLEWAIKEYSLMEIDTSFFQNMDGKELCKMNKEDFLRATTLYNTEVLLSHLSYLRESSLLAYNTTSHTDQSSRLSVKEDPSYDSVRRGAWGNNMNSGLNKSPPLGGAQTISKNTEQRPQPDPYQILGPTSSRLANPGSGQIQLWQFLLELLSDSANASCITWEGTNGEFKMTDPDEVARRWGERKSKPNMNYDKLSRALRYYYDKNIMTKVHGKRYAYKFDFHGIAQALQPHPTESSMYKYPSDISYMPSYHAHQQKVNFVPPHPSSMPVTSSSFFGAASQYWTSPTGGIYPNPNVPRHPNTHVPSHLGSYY
# How it was run: (§1)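 GST fusions of human transcription factors were expressed in yeast and captured with glutathione beads. Once given DNA barcodes and pooled alongside a tag-only sample, they were incubated for 30 min at room temperature with 200 nmole of a random double-stranded 16-mer DNA library in Tris/NaCl/DTT/glycerol buffer, then washed, crosslinked (0.1% formaldehyde), proximity-ligated, PCR-amplified and sequenced on an Illumina NextSeq500. The binding signal of each hexamer is its read frequency for a factor divided by its frequency for the tag-only sample.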
# [2] = target: T2, ELK1 (Homo sapiens, UniProt P19419 1-428); settings: protein: recombinant; tags: N-terminal GST; dsDNA, one strand shown
# T2 sequence: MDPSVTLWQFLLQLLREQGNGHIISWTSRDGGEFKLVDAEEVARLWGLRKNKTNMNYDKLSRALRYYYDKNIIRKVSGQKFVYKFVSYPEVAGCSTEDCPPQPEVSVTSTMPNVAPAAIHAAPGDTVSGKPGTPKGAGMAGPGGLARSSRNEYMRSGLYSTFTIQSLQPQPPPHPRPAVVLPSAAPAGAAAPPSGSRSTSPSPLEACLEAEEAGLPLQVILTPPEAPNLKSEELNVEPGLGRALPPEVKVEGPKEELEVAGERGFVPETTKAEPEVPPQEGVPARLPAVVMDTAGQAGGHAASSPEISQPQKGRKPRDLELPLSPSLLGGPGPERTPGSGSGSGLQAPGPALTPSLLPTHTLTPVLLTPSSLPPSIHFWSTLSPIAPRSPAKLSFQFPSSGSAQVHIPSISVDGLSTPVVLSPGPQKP
# How it was run: as §1
# [3] = target: T3, GABPA (Homo sapiens, UniProt Q06546 1-454); settings: protein: recombinant; tags: N-terminal GST; dsDNA, one strand shown
# T3 sequence: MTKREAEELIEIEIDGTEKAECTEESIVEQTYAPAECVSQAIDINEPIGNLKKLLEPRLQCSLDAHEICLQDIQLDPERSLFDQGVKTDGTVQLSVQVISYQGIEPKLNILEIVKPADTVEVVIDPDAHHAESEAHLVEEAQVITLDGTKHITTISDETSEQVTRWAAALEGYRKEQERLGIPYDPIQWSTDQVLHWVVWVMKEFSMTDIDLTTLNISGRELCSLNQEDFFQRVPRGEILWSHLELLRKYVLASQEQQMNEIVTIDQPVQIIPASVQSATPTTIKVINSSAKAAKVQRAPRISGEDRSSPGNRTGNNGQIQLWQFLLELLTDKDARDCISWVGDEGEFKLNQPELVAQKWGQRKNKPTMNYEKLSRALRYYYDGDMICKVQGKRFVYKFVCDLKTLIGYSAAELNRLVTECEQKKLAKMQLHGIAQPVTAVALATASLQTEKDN
# How it was run: as §1
# [4] = target: T4, ERG (Homo sapiens, UniProt P11308 1-479); settings: protein: recombinant; tags: N-terminal GST; dsDNA, one strand shown
# T4 sequence: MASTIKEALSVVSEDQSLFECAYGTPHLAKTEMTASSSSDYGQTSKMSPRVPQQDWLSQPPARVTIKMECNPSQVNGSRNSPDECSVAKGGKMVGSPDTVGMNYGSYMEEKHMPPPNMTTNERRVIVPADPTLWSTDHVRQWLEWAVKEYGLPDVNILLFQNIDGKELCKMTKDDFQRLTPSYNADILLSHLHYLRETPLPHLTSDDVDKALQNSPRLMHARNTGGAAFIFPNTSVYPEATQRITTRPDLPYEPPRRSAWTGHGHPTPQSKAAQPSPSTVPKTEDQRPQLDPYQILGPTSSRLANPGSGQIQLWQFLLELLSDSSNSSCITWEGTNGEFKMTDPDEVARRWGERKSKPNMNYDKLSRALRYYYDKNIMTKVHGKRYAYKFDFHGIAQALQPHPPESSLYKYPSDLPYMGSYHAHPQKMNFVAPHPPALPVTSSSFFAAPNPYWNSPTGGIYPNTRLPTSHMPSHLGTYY
# How it was run: as §1
# [5] = target: ELF1 (Homo sapiens, UniProt P32519 1-619); settings: protein: recombinant; tags: N-terminal GST; dsDNA, one strand shown
# How it was run: as §1
# [6] = target: T5, EHF (Homo sapiens, UniProt Q9NZC4 1-300); settings: protein: recombinant; tags: N-terminal GST; dsDNA, one strand shown
# T5 sequence: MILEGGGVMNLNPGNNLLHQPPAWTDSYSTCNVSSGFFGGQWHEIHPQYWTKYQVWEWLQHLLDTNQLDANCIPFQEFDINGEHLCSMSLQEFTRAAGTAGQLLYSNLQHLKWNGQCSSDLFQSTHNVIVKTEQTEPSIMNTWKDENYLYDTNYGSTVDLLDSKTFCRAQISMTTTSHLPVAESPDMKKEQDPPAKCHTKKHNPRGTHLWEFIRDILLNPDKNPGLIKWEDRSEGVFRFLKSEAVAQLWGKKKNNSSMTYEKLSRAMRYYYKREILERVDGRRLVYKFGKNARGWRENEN
# How it was run: as §1
# [7] = target: SPI1 (Homo sapiens, UniProt P17947 1-270); settings: protein: recombinant; tags: N-terminal GST; dsDNA, one strand shown
# How it was run: as §1
# [8] = target: SPIB (Homo sapiens, UniProt Q01892 1-262); settings: protein: recombinant; tags: N-terminal GST; dsDNA, one strand shown
# How it was run: as §1
# [9] = target: T6, ELK3 (Homo sapiens, UniProt P41970 1-407); settings: protein: recombinant; tags: N-terminal GST; dsDNA, one strand shown
# T6 sequence: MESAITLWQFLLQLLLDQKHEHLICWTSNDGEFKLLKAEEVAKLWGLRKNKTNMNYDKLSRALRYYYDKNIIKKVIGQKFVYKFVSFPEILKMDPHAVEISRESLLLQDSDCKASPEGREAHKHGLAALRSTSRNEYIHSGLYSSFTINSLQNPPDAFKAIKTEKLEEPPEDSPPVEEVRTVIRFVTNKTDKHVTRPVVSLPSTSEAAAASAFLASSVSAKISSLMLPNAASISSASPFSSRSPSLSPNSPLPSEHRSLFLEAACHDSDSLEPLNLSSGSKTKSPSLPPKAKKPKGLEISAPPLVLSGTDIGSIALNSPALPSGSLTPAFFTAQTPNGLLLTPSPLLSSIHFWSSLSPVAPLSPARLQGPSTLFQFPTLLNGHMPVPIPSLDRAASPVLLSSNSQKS
# How it was run: as §1
# [10] = target: T7, FEV (Homo sapiens, UniProt Q99581 1-238); settings: protein: recombinant; tags: N-terminal GST; dsDNA, one strand shown
# T7 sequence: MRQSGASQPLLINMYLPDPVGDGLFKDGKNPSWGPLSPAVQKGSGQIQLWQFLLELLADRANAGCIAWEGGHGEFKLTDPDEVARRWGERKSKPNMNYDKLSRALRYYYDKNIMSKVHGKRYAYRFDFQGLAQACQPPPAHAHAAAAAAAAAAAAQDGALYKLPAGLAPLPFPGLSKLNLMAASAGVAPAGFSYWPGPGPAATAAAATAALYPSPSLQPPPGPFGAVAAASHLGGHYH
# How it was run: as §1
# [11] = target: ETV5 (Homo sapiens, UniProt P41161 1-510); settings: protein: recombinant; tags: N-terminal GST; dsDNA, one strand shown
# How it was run: as §1
# [12] = target: HSF1 (Homo sapiens, UniProt Q00613 1-529); settings: protein: recombinant; tags: N-terminal GST; chain copies: 3; dsDNA, one strand shown
# How it was run: as §1
# [13] = target: T8, SPIC (Homo sapiens, UniProt Q8N5J4 1-248); settings: protein: recombinant; tags: N-terminal GST; dsDNA, one strand shown
# T8 sequence: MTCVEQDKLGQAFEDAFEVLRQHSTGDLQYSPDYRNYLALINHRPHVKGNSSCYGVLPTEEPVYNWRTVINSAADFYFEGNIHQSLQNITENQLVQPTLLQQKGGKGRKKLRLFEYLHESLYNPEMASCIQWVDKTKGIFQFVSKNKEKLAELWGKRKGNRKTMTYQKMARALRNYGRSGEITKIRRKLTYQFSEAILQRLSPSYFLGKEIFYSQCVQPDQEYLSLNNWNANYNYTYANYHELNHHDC
# How it was run: as §1
# [14] = target: ELF4 (Homo sapiens, UniProt Q99607 1-663); settings: protein: recombinant; tags: N-terminal GST; dsDNA, one strand shown
# How it was run: as §1
# [15] = target: T9, ELK4 (Homo sapiens, UniProt P28324-2 1-405); settings: protein: recombinant; tags: N-terminal GST; dsDNA, one strand shown
# T9 sequence: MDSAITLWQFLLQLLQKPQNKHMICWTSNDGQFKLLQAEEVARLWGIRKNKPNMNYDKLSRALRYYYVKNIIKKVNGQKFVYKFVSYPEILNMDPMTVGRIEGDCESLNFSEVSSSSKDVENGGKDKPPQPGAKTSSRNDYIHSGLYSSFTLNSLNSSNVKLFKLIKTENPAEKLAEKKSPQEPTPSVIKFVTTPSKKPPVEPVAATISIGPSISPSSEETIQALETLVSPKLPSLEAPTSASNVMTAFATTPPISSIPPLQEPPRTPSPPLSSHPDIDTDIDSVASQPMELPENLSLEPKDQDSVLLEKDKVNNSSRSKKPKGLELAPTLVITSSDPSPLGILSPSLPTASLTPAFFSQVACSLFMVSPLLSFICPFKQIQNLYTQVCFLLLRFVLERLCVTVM
# How it was run: as §1
# [16] = target: T10, ETV2 (Homo sapiens, UniProt O00321 1-342); settings: protein: recombinant; tags: N-terminal GST; dsDNA, one strand shown
# T10 sequence: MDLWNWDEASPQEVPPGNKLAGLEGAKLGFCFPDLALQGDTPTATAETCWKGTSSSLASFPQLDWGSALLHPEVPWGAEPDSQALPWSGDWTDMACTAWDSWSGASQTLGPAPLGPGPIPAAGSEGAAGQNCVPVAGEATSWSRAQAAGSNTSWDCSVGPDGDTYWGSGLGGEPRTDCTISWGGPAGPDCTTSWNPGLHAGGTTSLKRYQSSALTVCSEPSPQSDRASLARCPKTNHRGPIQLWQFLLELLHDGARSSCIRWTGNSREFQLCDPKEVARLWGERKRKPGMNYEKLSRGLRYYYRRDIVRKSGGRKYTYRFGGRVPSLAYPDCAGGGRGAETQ
# How it was run: as §1
# [17] = target: T11, ELF3 (Homo sapiens, UniProt P78545 1-371); settings: protein: recombinant; tags: N-terminal GST; dsDNA, one strand shown
# T11 sequence: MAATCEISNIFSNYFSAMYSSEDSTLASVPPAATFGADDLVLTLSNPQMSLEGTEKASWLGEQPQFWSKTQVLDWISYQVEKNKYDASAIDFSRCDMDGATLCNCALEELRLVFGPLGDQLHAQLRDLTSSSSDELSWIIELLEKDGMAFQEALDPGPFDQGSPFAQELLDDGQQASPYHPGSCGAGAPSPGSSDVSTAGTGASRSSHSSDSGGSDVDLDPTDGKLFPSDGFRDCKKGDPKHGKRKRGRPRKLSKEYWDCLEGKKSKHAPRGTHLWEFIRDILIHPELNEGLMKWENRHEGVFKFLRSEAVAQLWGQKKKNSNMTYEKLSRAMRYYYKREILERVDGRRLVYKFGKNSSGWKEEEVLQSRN
# How it was run: as §1
# [18] = target: CRX (Homo sapiens, UniProt O43186 1-299); settings: protein: recombinant; tags: N-terminal GST; dsDNA, one strand shown
# How it was run: as §1
# [19] = target: ETV1 (Homo sapiens, UniProt P50549 1-477); settings: protein: recombinant; tags: N-terminal GST; dsDNA, one strand shown
# How it was run: as §1
# ELF4, sequence (Q99607 whole entry): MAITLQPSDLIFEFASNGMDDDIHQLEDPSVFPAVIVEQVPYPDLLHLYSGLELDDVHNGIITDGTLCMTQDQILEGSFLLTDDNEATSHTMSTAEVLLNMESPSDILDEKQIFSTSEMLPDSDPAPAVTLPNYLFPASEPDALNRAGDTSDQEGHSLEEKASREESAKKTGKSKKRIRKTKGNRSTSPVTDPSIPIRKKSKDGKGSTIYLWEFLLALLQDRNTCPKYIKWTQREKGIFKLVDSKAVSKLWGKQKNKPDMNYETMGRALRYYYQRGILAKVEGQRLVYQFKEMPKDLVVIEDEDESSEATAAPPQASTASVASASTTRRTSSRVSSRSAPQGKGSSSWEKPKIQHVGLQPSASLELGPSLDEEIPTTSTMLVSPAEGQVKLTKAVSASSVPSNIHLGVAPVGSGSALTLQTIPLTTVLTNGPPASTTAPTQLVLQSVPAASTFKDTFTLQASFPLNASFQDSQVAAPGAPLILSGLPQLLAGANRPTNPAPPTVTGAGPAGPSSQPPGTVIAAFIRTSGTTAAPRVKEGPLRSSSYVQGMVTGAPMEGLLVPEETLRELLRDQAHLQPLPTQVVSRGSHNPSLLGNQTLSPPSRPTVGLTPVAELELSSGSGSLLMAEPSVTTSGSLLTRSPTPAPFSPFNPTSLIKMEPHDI
# HSF1, sequence (Q00613 whole entry): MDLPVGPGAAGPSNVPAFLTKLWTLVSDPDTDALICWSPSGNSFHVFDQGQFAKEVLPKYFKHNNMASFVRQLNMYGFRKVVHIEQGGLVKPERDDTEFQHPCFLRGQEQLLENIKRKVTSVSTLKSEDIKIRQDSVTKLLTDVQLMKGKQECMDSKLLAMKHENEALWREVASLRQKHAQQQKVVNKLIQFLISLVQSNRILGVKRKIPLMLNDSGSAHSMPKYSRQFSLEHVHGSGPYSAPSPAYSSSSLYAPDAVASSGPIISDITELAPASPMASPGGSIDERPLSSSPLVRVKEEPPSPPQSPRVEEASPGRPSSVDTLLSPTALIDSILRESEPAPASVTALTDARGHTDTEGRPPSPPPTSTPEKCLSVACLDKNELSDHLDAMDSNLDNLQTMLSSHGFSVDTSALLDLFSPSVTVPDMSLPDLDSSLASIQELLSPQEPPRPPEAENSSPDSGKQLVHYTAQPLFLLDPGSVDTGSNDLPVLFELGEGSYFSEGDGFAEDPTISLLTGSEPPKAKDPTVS
# CRX, sequence (O43186 whole entry): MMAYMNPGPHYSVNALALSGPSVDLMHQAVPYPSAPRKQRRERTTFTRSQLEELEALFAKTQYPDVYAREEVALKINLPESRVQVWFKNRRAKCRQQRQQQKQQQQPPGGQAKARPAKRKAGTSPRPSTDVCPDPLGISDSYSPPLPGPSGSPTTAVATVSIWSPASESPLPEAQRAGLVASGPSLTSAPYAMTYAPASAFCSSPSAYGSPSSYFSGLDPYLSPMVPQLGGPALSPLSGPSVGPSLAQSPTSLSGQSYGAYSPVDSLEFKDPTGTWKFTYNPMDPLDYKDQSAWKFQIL
# ELF1, sequence (P32519 whole entry): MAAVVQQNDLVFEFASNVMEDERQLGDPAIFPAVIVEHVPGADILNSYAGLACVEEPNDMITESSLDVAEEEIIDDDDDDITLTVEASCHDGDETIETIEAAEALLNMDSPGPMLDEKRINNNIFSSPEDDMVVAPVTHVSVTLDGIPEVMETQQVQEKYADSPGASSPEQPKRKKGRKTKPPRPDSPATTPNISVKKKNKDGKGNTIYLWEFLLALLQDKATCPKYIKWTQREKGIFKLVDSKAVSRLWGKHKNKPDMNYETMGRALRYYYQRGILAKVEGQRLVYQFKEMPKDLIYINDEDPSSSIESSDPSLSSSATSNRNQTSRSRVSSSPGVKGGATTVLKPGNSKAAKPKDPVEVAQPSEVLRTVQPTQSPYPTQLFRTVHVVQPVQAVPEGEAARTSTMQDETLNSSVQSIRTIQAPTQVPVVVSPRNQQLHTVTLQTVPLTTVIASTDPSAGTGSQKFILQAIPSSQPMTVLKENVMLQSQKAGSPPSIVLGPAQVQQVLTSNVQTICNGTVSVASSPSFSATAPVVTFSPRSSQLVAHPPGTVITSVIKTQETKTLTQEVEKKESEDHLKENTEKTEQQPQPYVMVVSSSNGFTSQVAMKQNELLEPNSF
# ETV5, sequence (P41161 whole entry): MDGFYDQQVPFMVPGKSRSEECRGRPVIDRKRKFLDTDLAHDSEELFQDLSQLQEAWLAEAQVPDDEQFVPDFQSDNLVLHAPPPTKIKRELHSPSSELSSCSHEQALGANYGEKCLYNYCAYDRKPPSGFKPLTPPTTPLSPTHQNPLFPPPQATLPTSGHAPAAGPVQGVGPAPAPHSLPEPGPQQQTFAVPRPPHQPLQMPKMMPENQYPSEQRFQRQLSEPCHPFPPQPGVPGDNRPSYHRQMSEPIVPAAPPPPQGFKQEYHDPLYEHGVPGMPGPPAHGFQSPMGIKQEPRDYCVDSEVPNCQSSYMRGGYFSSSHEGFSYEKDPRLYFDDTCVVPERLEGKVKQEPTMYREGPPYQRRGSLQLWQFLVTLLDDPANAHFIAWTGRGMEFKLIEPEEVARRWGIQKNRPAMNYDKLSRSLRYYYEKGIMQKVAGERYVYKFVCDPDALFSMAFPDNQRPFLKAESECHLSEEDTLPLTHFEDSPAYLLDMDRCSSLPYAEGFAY
# ETV1, sequence (P50549 whole entry): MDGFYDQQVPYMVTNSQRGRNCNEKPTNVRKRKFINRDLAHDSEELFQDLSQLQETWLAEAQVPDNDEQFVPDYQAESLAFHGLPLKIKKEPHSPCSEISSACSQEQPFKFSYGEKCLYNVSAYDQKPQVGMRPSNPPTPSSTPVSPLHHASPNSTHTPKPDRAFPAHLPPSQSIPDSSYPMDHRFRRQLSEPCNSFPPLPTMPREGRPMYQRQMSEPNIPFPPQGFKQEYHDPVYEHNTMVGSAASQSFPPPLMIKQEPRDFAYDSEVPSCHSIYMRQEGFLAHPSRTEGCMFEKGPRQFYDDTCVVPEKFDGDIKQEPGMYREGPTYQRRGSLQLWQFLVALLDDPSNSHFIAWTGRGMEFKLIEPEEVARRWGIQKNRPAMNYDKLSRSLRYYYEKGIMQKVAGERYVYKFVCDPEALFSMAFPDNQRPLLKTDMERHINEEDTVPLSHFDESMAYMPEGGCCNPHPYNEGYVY
# SPIB, sequence (Q01892 whole entry): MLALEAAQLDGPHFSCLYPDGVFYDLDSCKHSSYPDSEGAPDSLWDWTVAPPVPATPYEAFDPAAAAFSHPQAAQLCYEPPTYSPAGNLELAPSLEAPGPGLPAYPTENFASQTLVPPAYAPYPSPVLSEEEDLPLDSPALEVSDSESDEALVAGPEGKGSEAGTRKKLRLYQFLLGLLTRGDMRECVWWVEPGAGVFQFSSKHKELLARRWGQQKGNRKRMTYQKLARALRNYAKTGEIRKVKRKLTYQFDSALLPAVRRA
sequence,measurement,setting,value
TCGTCT,binding signal,[1],"1.52 fold enrichment (6-mer frequency, TF over GST control)"
same,binding signal,[2],"1.34 fold enrichment (6-mer frequency, TF over GST control)"
same,binding signal,[3],"1.43 fold enrichment (6-mer frequency, TF over GST control)"
same,binding signal,[4],"1.34 fold enrichment (6-mer frequency, TF over GST control)"
same,binding signal,[5],"1.4 fold enrichment (6-mer frequency, TF over GST control)"
same,binding signal,[6],"1.38 fold enrichment (6-mer frequency, TF over GST control)"
same,binding signal,[7],"1.26 fold enrichment (6-mer frequency, TF over GST control)"
same,binding signal,[8],"1.42 fold enrichment (6-mer frequency, TF over GST control)"
same,binding signal,[9],"1.23 fold enrichment (6-mer frequency, TF over GST control)"
same,binding signal,[10],"1.3 fold enrichment (6-mer frequency, TF over GST control)"
same,binding signal,[11],"1.33 fold enrichment (6-mer frequency, TF over GST control)"
same,binding signal,[12],"1.46 fold enrichment (6-mer frequency, TF over GST control)"
same,binding signal,[13],"1.27 fold enrichment (6-mer frequency, TF over GST control)"
same,binding signal,[14],"1.35 fold enrichment (6-mer frequency, TF over GST control)"
same,binding signal,[15],"1.32 fold enrichment (6-mer frequency, TF over GST control)"
same,binding signal,[16],"1.36 fold enrichment (6-mer frequency, TF over GST control)"
same,binding signal,[17],"1.52 fold enrichment (6-mer frequency, TF over GST control)"
same,binding signal,[18],"1.37 fold enrichment (6-mer frequency, TF over GST control)"
same,binding signal,[19],"1.41 fold enrichment (6-mer frequency, TF over GST control)"
